Reference: the supplement of paper PMC13380429

System: Vero E6 infected with SARS-CoV-2
Assay: inhibition of SARS-CoV-2 cytopathic effect; higher = more antiviral protection, active = above 15
Details: 48 h

Measured: inhibition of SARS-CoV-2 cytopathic effect

COc1ccc(C(=O)c2ccccc2)c(O)c1 [oxybenzone]
inactive: 1 nM 0.11% | 8.33 nM 2.31% | 100 nM 0.71% | 833.33 nM 0.2% | 10000 nM 0.65%

C[C@H](c1ccc(F)cc1CCCC(=O)O)N(c1cc(F)ccc1F)S(=O)(=O)c1ccc(Cl)cc1
inactive: 1 nM -1.95% | 8.33 nM -1.39% | 100 nM -1.46% | 833.33 nM -3.65% | 10000 nM -5.49%

CC(C)(Sc1ccncc1-c1ccc(C#N)c2ccccc12)C(=O)O [verinurad]
inactive: 1 nM -0.56% | 8.33 nM 1.54% | 100 nM 0.77% | 833.33 nM -0.34% | 10000 nM 1.75%

Cc1onc(-c2c(Cl)cccc2Cl)c1C(=O)N[C@@H]1C(=O)N2[C@@H]1SC(C)(C)[C@@H]2C(=O)O [dicloxacillin]
inactive: 1 nM 0.8% | 8.33 nM -0.85% | 100 nM -0.59% | 833.33 nM 1% | 10000 nM 1.51%

c1ccc2c(c1)sc1ccccc12 [dibenzothiophene]
inactive: 1 nM -0.91% | 8.33 nM 1.31% | 100 nM 0.34% | 833.33 nM 0.07% | 10000 nM 0.68%

COc1ncc(-c2ccc3nccc(-c4ccnnc4)c3c2)cc1NS(=O)(=O)c1ccc(F)cc1F
inactive: 1 nM -1.37% | 8.33 nM -0.94% | 100 nM -8.41% | 833.33 nM -8.47% | 10000 nM 3.03%

O=C1[C@H](Cc2ccc(O)cc2)N2C(=O)CCN(C(=O)NCc3ccccc3)[C@H]2CN1Cc1cccc2ccccc12
inactive: 1 nM -0.18% | 8.33 nM 0.82% | 100 nM 2.23% | 833.33 nM 1.89% | 10000 nM -3.36%
